According to PubChem BioAssay (NCI):
This is part of a sample that, as a whole, favours compounds with a hit. Of some 83,000 tested, about 20% had one in any assay.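 Results are percent growth after 48 hours of single-concentration exposure. 100 means growth as in untreated cells, lower positive values show inhibition; negative values down to -100 show cell death.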 Values without a mark were called inactive. Calls of active or inactive are those of the source. How the source made its calls: active means growth percent below 10; inactive means the rest.

What was measured:
Experiment in all cases: NCI-60 one-dose screen, 48 h (100 = growth as untreated, 0 = no growth, -100 = all killed)
Settings in all cases: 10 µM unless noted
SR leukemia = tested on: SR leukemia
RPMI-8226 leukemia = tested on: RPMI-8226 leukemia
OVCAR-8 ovarian = tested on: OVCAR-8 ovarian
OVCAR-5 ovarian = tested on: OVCAR-5 ovarian
OVCAR-4 ovarian = tested on: OVCAR-4 ovarian
SK-OV-3 ovarian = tested on: SK-OV-3 ovarian
IGROV1 ovarian = tested on: IGROV1 ovarian
OVCAR-3 ovarian = tested on: OVCAR-3 ovarian
HS 578T breast = tested on: HS 578T breast
NCI/ADR-RES ovarian = tested on: NCI/ADR-RES ovarian
T-47D breast = tested on: T-47D breast
MDA-MB-435 melanoma = tested on: MDA-MB-435 melanoma
SW-620 colon = tested on: SW-620 colon
MCF7 breast = tested on: MCF7 breast
HCT-116 colon = tested on: HCT-116 colon
HCC-2998 colon = tested on: HCC-2998 colon
KM12 colon = tested on: KM12 colon
BT-549 breast = tested on: BT-549 breast

| Structure (SMILES) | growth (SR leukemia) | growth (RPMI-8226 leukemia) | growth (OVCAR-8 ovarian) | growth (OVCAR-5 ovarian) | growth (OVCAR-4 ovarian) | growth (SK-OV-3 ovarian) | growth (IGROV1 ovarian) | growth (OVCAR-3 ovarian) | growth (HS 578T breast) | growth (NCI/ADR-RES ovarian) | growth (T-47D breast) | growth (MDA-MB-435 melanoma) | growth (SW-620 colon) | growth (MCF7 breast) | growth (HCT-116 colon) | growth (HCC-2998 colon) | growth (KM12 colon) | growth (BT-549 breast) |
| --- | --- | --- | --- | --- | --- | --- | --- | --- | --- | --- | --- | --- | --- | --- | --- | --- | --- | --- |
| CCSc1nc(-c2ccc(F)cc2)c(C#N)c(=O)[nH]1 | 118% | 105% | 107% | 95.9% | 103% | 111% | 107% | 122% | 117% | 103% | 120% | 101% | 107% | 102% | 109% | 99.8% | 100% |  |
| CC1=C([Se]CC(OC(=O)[C@@H](CSSC(C)(C)C)NC(=O)C(C)(C)C)C(=O)NCCCCCC(=O)OCc2ccccc2)C(=O)c2ccccc2C1=O (some centres undefined) | 29.2% | -11% (active) | 8.55% (active) | -28.7% (active) | 14.5% | -17.5% (active) | -60.9% (active) | 1.96% (active) | 13.6% | -12.4% (active) | 17.9% | 14.2% | 9.84% (active) |  | -18% (active) | -63.9% (active) | 6.76% (active) | -64.2% (active) |
| O=c1sc2ncnc3ncn1c32 | 33.2% | 25.6% | 78.3% | 65.3% | 48.7% | 22.8% | 96% | 17.6% | 72.7% | 70.1% | 34.5% | 29.5% | 73.1% | 22.4% | 50.9% | 79.5% | 70% |  |
| COc1cc(/C=C\C(C)=N\Nc2ccccc2)ccc1O | 39.3% | 76.3% | 90.5% | 84.7% | 85.6% | 121% | 96% | 89.2% | 92.1% | 77.4% | 68% | 69.7% | 106% |  | 91.4% |  | 52.8% | 102% |
| CC(=O)[C@H]1CC[C@H]2[C@@H]3C[C@H](C)C4=CC(=O)CC[C@]4(C)[C@H]3C(=O)C[C@]12C | 97.5% | 97.3% | 101% | 103% | 102% | 98% | 98.6% | 110% | 103% | 98.7% | 87.5% | 119% | 98.6% | 99.3% | 93.1% |  | 110% | 98% |
| O=C(Nc1ccccc1OC(=O)c1ccccc1)c1ccccc1 | 58.8% | 91.7% | 92.6% | 93.1% | 63.5% | 89.2% | 90.6% | 77.7% | 101% | 87.8% | 67% | 104% | 23.6% | 27.2% | 9.26% (active) |  | 25.7% | 72.7% |
| COc1ccc(-c2cnc(SCC(=O)Nc3ccc(-c4nc5ccccc5s4)cc3)n2-c2ccc(OC)cc2)cc1 | 99.5% | 113% | 105% | 99% | 111% | 111% | 91.5% | 109% | 105% | 107% | 93.1% | 114% | 110% | 47.4% | 107% |  | 113% | 108% |
| Nc1nc(Nc2ccccc2SSc2ccccc2Nc2nc(N)nc(C(Cl)(Cl)Cl)n2)nc(C(Cl)(Cl)Cl)n1 | 14.8% | 36.1% | 47.9% | 82% | 65.3% | 121% | 37% | 64.6% | 73.4% | 48.9% | 15.7% | 82.9% | 68.1% | 75.7% | 45.8% | 111% | 43.4% |  |
| COc1cccc2c1C(=O)c1c(O)c3c(c(O)c1C2=O)C[C@@](O)(C(C)=O)C[C@@H]3O[C@H]1C[C@H](N)[C@H](O)[C@H](C)O1 | -5.17% (active) | -22.9% (active) | -6.3% (active) | 2.15% (active) | -16.8% (active) | 7.97% (active) | -10.2% (active) | -18.7% (active) | -17.6% (active) | 11.8% | -12.2% (active) | -98.7% (active) | -12.8% (active) | 0% (active) | 0.333% (active) | -70.4% (active) | -14.9% (active) |  |
| Cc1onc(-c2ccccc2Cl)c1C(=O)N[C@@H]1C(=O)N2[C@@H]1SC(C)(C)[C@@H]2C(=O)O | 91.6% | 95.4% | 106% | 115% | 110% | 104% | 101% | 118% | 114% | 109% | 98.1% | 107% | 110% | 101% | 101% | 99.6% | 108% |  |
| N#Cc1c(-c2ccccc2)cc(-c2ccccc2)n(CCC(=O)O)c1=O | 19.8% | 50.3% | 50.3% | 94.2% | 90.8% | 92% | 50.2% | 14.8% | 58.2% | 33.7% | 44.1% | -9.89% (active) | 37.3% |  | 40% | 74.3% | 34.5% | 27.2% |
| c1ccc(-c2nc(Nc3nccnn3)c3ccccc3n2)cc1 | 91.6% | 98.4% | 95.3% | 97.1% | 122% | 115% | 92.2% | 100% | 98.8% | 98.8% | 83.4% | 101% | 97.9% | 75% | 100% | 106% | 97.8% |  |
| Cc1cc(=O)oc2cc(OCCn3c(C)nn(-c4ccc(Cl)cc4)c3=O)ccc12 | 21.2% | 31% | 17.7% | 38.8% | 67.1% | 41.1% | 59.7% | 14.8% | 34.8% | 24.7% | 47.4% | -38.6% (active) |  | 15.8% | 15.1% | 46.7% | 31.4% | 56.7% |
| CSc1nc(N)c2c(n1)N(C)C=NS2(=O)=O | 102% | 103% | 102% | 93.7% | 108% | 117% | 119% | 122% | 118% | 103% | 97.2% | 111% | 102% |  | 102% | 107% | 117% | 100% |
| c1ccc2nc(Cn3c[n+](Cc4ccc5ccccc5n4)c4ccccc43)ccc2c1 | 14.7% | -6.43% (active) | 29.9% | 71.1% | 22.7% | 57.4% | 34.8% | 23.8% | 60.5% | 102% | 10.6% | 9.62% (active) | 45.3% | 22.9% | 18.1% | 32.9% | 21.9% |  |
| COc1ccc(-c2c3c(N)nc(-c4ccncc4)nc3nc3c2c(C)nn3-c2ccccc2)cc1 | 17.1% | 84.3% | 63.2% | 64.7% | 11.4% | 53.4% | 77% | 22.4% | 71.2% | 74.5% | 75.2% | 54% | 34.4% | 47.7% | 15.6% | 102% | 62.9% |  |
| NC(=NCCCCCCN=C(N)/N=C(\N)Nc1ccc(Cl)cc1)/N=C(\N)Nc1ccc(Cl)cc1 | 25.1% | 28.4% | 17.6% | 28.7% | 21.4% | 2.57% (active) | -24.1% (active) | 17% | 18.1% | 46.8% | 19.3% | 18.3% | 23.4% |  | 13.5% | 15.3% | -12% (active) | 10.6% |
| CC(NC(=O)Oc1cccc2ccccc12)c1ccccc1 (centres undefined) | 90.8% | 109% | 96.9% | 123% | 97.4% | 111% | 116% | 103% | 107% | 97.6% | 92.7% | 102% | 98.6% |  | 105% |  | 99.8% | 106% |
